Hit rate of the full screen: of about 220,000 compounds, about 1,600 (0.73%) were called active.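 Rule for the calls: active = mean inhibition across duplicate retests at 20 µM reaching about 50% (limit read from the data); inactive = the rest, inconclusive results apart.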 Shown is part of a subset that was picked to be rich in actives.

This is an account of results in PubChem BioAssay AID1434 (Sanford-Burnham Center for Chemical Genomics, 2008).

The target in the experiment is Runt-related transcription factor 1 (Homo sapiens) + Core-binding factor subunit beta (Homo sapiens) (UniProt Q01196+Q13951). The experiment is described as follows: inhibitors of RUNX1 Runt–CBFb-SMMHC binding, primary screen, biochemical, FRET, Cerulean-Runt, Venus-CBFb-SMMHC, uHTS (AID 1434).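 Note: 0% = DMSO wells and 100% = wells with excess untagged CBFb-SMMHC; inhibitors lower the FRET ratio by blocking Runt binding to CBFb-SMMHC.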 The conditions noted are these: Cerulean-Runt/Venus-CBFb-SMMHC FRET ratio 530/480, 1 h, at 20 µM, stronger effect = higher value.
Sequence of Runt-related transcription factor 1 (Homo sapiens) + Core-binding factor subunit beta (Homo sapiens) (Q01196 whole entry, looked up): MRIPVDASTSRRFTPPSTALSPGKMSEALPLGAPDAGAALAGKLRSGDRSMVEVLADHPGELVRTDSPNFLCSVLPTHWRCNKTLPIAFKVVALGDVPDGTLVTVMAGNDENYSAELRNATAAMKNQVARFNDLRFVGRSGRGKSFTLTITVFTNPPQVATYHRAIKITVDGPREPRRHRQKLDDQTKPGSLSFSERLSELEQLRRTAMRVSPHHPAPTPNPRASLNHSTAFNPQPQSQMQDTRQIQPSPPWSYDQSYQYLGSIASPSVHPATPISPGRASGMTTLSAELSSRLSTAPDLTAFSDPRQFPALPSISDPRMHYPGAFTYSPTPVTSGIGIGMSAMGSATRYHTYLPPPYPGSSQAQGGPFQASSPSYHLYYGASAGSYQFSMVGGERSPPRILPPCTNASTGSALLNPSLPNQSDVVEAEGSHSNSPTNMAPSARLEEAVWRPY
Sequence of Runt-related transcription factor 1 (Homo sapiens) + Core-binding factor subunit beta (Homo sapiens) (Q13951 whole entry, looked up): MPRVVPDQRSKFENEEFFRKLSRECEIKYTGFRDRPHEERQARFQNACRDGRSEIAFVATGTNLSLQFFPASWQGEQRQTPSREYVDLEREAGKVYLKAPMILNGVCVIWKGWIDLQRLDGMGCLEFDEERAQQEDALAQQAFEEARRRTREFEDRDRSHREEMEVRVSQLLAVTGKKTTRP

Take `c1ccc(-n2nnnc2-c2cccnc2)cc1`: the inhibition is -4.7% (inactive).
Take `Cc1onc(-c2c(Cl)cccc2Cl)c1C(=O)NNC(=O)c1c(-c2c(Cl)cccc2Cl)noc1C`: the inhibition is -0.1% (inactive).
As to `COc1ccc(C(=O)N/N=C2\CCS(=O)(=O)c3ccc(F)cc32)cc1OC`, the inhibition is -4.7% (inactive).
Consider `COCCC(=O)Nc1ccc2c(c1)CN(C(=O)CCOC)CC2`, for which the inhibition was -1% (inactive).
Consider `Cc1ccc(NC(=O)C2(N3CCC3=O)CCCCC2)cc1`, for which the inhibition is 3.4% (inactive).
`CCOC(=O)c1cc2c(=O)n3ccccc3nc2n(CC(C)C)c1=NC(=O)c1c(-c2c(F)cccc2Cl)noc1C`: the inhibition is 81% (active). Also, the inhibition (retest duplicate average) turned out to be 58.3%.
Regarding `C/C(=N/OC(=O)c1c(-c2c(F)cccc2Cl)noc1C)c1cnccn1`, the inhibition was 0.1% (inactive).
Consider `O=C(CCc1ccccc1)NNc1ccc(F)cc1`, for which the inhibition was -0.8% (inactive).
On to `Cc1[nH]c2ccccc2c1/C=N/NC(=O)CNC(=O)c1ccc2c(c1)OCO2`, for which the inhibition is 1.7% (inactive).
In the case of `COC(=O)C1=C(C)OC(N)=C(C#N)C1c1cc(OC)ccc1OC` (stereo not drawn), the inhibition is -18.1% (inactive).
Turning to `O=C(Oc1c(-c2ccco2)oc2ccccc2c1=O)c1cccnc1`, the inhibition was 92.5% (active). Besides, the inhibition (retest duplicate average) turned out to be 70.6%.
For the molecule `COc1ccc(C2=NN(c3ccccc3)C(c3cccs3)C2)cc1` (stereo not drawn), the inhibition is 6% (inactive).
With `COc1ccc(-c2cc(-c3ccc(N)cc3)nc(N)c2C#N)cc1OC`, the inhibition was 52.8% (inactive). Besides, the inhibition (retest duplicate average) was found to be 46.8%.
In the case of `O=C(CC1CCCCC1)NCc1ccc(F)cc1`, the inhibition was -2% (inactive).
On to `COc1ccc(/C=C2\SC(=S)N(CC(=O)NNC(=O)c3ccncc3)C2=O)cc1`, for which the inhibition is -217% (inactive).
For `COc1ccc(OCCNS(=O)(=O)Cc2ccccc2)cc1`, the inhibition was 2.9% (inactive).
On to `COc1ccc(-n2cnc3cc(C(=O)NC4CCCC4)ccc32)cc1`, for which the inhibition is 0.8% (inactive).
As to `CCn1c(NC(=O)c2ccccc2)c(-c2cccs2)c(=O)c2ccccc21`, the inhibition was 2.4% (inactive).
`CCc1ccc(C(=O)OCC(=O)NCC(F)(F)F)cc1`: the inhibition is -1.7% (inactive).
In the case of `N#Cc1c(N)n(CCOC(=O)c2ccc(Cl)cc2)c2nc3ccccc3nc12`, the inhibition was 116% (active). In addition, the inhibition (retest duplicate average) came out at 152%.
With `CCOC(=O)NNc1cc(C(F)(F)F)ccn1`, the inhibition is -0.5% (inactive).
Turning to `CC(C)CCNC(=O)C1CCC(CNc2c(N3CCC(C)CC3)c(=O)c2=O)CC1` (stereo not drawn), the inhibition is -1.8% (inactive).
With `Fc1cc(F)c2nc(Nc3nc4c(F)cccc4s3)sc2c1`, the inhibition is 4.2% (inactive).
With `CCc1ccc2oc(=O)cc(CN3CCCCC3C)c2c1` (stereo not drawn), the inhibition was -0.5% (inactive).
On to `CCC(C)(C)n1nnnc1C(c1cccs1)N1CCN(Cc2ccccc2)CC1` (stereo not drawn), for which the inhibition was 3.1% (inactive).
With `Cc1ccnc(Nc2nc3ccccc3s2)n1`, the inhibition was -5.4% (inactive).
On the same count and under the same terms, in the case of `Cc1cc(C)n(C(=O)CCNC(=O)c2ccccc2Cl)n1` it was 8.8% (inactive).
As for `CC(C)C1Nc2c(C(=O)O)cccc2C(Nc2ccccc2C(=O)O)C1(C)C` (stereo not drawn), the inhibition was -10% (inactive).
Still for that read-out and setting: in the case of `Cc1cc(C)nc(SCc2cn3c(C)cc(C)nc3n2)n1` it was -4% (inactive); in that of `CS(=O)(=O)N(CC(O)Cn1c2ccccc2c2ccccc21)c1cccc2ccccc12` (stereo not drawn), 1.2% (inactive).
Same read-out and setting: as for `Cc1ccc(C(=O)O)cc1NC(=O)c1ccc(Cn2nc(C)c(Cl)c2C)o1`, the figure is -2.9% (inactive).
`COc1ccc(N2CCN(C(=O)CSc3nc4cc(OC)c(OC)cc4cc3C#N)CC2)cc1`: the inhibition was 9.4% (inactive).
Take `O=C(CNC(=O)OCc1ccccc1)Oc1cc2oc(=O)cc(-c3ccccc3)c2cc1Cl`: the inhibition was 78.7% (active). Also, the inhibition (retest duplicate average) is 71.5%.
Regarding `CC(=O)Oc1ccc2c(C)c(CC(C)O)c(=O)oc2c1` (stereo not drawn), the inhibition was 119% (active). For the same molecule, under “retest duplicate average”, the inhibition came out at 116%.
Regarding `CCCC(=O)N1c2ccccc2NC2=C(C(=O)CCC2)C1c1ccc(F)cc1` (stereo not drawn), the inhibition was -4.3% (inactive).
On to `Cc1cc(=O)[nH]c(N/N=C/c2c(C)nn(-c3ccccc3Cl)c2Cl)n1`, for which the inhibition is -3% (inactive).
`COCCCn1c(-c2cccs2)nc2nc3ccccc3nc21`: the inhibition was 87.7% (active). Besides, the inhibition (retest duplicate average) came out at 99.9%.
`CC(C)n1c(-c2ccncc2)n[nH]c1=S`: the inhibition is -1.2% (inactive).
As for `CCOC(=O)CNC(=O)CSc1nnc(COc2ccc(Cl)cc2)n1CC`, the inhibition was 2.7% (inactive).
Consider `CN(C(=O)CSc1nnc(-c2c[nH]c3ccccc23)o1)C1CCS(=O)(=O)C1` (stereo not drawn), for which the inhibition is 2.4% (inactive).
Take `COc1ccc(-n2c(C)nn(CC3CC3)c2=O)cc1`: the inhibition is -6% (inactive).
Consider `CC(C)Cn1c(N)c(C(=O)NCc2cccs2)c2nc3ccccc3nc21`, for which the inhibition is 72.8% (active). Also, the inhibition (retest duplicate average) worked out at 89.8%.
`CCCc1cc(=S)n2c([nH]c3ccccc32)c1C#N`: the inhibition is 81.2% (active). The inhibition (retest duplicate average) amounted to 153%.
With `O=C(NCCN1CCOCC1)c1ccc2c(c1)ncn2C1CCCC1`, the inhibition was 0.2% (inactive).
On to `CCC1=C(C(=O)OC)C(c2cc(OC)ccc2OC)C(C#N)=C(N)O1` (stereo not drawn), for which the inhibition is -8.1% (inactive).
Consider `CSc1nnc(-c2ccncc2)n1CCCN1CCCC1=O`, for which the inhibition is 5.9% (inactive).
The same measure, in the same setting: as for `CCOC(=O)N1CC=C2C(C#N)=C(N)C(C#N)(C#N)[C@H](c3cccs3)[C@H]2C1`, the figure is -18.3% (inactive); as for `Cc1cc(NC(C)C)n2c(nc3ccccc32)c1C#N`, 31% (inactive); as for `CCOC(=O)c1c(Cc2ccc(Cl)cc2)c[nH]c1C`, -2.1% (inactive).
On to `COc1ccc(/C=N/NC(=O)c2cccc(C(F)(F)F)c2)cc1`, for which the inhibition was 1.4% (inactive).
As for `O=C1c2ccccc2S(=O)(=O)N1CC(O)Cn1c2ccccc2c2ccccc21` (stereo not drawn), the inhibition is 4.1% (inactive).
`Cc1cc(=O)[nH]c2nnnn12`: the inhibition is -4.2% (inactive).
Regarding `CCCn1c(=NC(C)=O)c(C(=O)OCC)cc2c(=O)n3ccccc3nc21`, the inhibition was 58.9% (active). The inhibition (retest duplicate average) was determined as 115%.
With `C=CCNC(=O)COC(=O)c1ccccc1C(=O)N(C)C1CCCCC1`, the inhibition was -5.7% (inactive).
Regarding `CCOC(=O)C1CCN(C(=O)C2(NC(=O)Nc3cccc(F)c3)CCCCC2)CC1`, the inhibition is -6.4% (inactive).
On to `COc1c(O)ccc2c1CN1CCc3cc4c(cc3C1C2)OCO4` (stereo not drawn), for which the inhibition was 78% (active). Moreover, for the setting “retest duplicate average”, the inhibition came to 110%.
Consider `Cc1cc(C)cc(NC(=O)NC2CCN(CC(=O)Nc3cccc(Cl)c3C)CC2)c1`, for which the inhibition is 0.9% (inactive).
